Assay results published in the supplement of paper PMC11732987, “Enantioselective OTUD7B fragment discovery through chemoproteomics screening and high-throughput optimisation” (Communications Chemistry, 2025).

Key:
Test in all cases: log2 ratio of Biotin-Ahx-Ub-VS probe labelling (fragment/DMSO); higher = less target engagement (more negative = stronger competition), active = hit call of the paper (q ≤ 0.05, log2 ratio ≤ -1)
Settings in all cases: compound concentration: 200 uM; treatment time: 3 h
USP34 = USP34 (UniProt Q70CQ2)
Summary of the method: (§1)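 Labelled DUBs were enriched with NeutrAvidin, digested with LysC and trypsin, and run by diaPASEF LC-MS/MS. The labelling used Biotin-Ahx-Ub-VS at 0.5 µM final for 1 h on HEK293T lysate (495 µg per sample) previously treated in triplicate with fragment at 200 µM or vehicle for 3 h. Values are average log2 fragment/vehicle ratios by unpaired t-test on global-median-normalised Spectronaut quantities of proteins with ≥2 unique peptides.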

USP36 = molecular target: T1, USP36 (UniProt Q9P275)
T1 sequence (whole entry): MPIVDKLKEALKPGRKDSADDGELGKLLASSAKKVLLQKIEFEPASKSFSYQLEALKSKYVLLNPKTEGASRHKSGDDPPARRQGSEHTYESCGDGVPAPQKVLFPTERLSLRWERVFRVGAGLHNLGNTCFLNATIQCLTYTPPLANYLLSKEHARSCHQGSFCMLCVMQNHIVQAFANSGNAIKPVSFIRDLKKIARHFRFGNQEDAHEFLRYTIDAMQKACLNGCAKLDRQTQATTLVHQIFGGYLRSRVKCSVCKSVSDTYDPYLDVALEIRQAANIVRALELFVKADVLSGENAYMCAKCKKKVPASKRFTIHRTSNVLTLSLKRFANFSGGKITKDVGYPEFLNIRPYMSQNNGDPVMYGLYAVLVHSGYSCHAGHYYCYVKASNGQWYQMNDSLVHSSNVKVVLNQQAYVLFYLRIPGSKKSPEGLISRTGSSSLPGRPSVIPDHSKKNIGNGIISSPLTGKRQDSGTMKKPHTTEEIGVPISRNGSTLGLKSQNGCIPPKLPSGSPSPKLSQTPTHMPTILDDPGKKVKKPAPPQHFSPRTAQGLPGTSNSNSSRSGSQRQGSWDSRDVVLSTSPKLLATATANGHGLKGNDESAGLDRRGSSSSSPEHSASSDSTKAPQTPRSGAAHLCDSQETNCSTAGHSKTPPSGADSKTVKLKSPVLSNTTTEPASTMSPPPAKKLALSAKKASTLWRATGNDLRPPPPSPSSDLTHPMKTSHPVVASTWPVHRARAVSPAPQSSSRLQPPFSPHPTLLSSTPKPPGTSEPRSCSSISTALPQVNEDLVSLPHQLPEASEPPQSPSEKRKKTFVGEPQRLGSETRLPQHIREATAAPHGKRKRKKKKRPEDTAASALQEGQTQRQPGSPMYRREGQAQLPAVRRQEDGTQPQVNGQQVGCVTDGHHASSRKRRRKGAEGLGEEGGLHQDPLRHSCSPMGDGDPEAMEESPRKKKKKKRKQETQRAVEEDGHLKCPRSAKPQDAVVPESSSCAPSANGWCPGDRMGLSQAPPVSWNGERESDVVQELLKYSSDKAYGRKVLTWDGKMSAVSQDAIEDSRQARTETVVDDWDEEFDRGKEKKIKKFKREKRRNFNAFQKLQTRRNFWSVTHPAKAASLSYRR
Summary of the method: as §1

USP38 = molecular target: T2, USP38 (UniProt Q8NB14)
T2 sequence (whole entry): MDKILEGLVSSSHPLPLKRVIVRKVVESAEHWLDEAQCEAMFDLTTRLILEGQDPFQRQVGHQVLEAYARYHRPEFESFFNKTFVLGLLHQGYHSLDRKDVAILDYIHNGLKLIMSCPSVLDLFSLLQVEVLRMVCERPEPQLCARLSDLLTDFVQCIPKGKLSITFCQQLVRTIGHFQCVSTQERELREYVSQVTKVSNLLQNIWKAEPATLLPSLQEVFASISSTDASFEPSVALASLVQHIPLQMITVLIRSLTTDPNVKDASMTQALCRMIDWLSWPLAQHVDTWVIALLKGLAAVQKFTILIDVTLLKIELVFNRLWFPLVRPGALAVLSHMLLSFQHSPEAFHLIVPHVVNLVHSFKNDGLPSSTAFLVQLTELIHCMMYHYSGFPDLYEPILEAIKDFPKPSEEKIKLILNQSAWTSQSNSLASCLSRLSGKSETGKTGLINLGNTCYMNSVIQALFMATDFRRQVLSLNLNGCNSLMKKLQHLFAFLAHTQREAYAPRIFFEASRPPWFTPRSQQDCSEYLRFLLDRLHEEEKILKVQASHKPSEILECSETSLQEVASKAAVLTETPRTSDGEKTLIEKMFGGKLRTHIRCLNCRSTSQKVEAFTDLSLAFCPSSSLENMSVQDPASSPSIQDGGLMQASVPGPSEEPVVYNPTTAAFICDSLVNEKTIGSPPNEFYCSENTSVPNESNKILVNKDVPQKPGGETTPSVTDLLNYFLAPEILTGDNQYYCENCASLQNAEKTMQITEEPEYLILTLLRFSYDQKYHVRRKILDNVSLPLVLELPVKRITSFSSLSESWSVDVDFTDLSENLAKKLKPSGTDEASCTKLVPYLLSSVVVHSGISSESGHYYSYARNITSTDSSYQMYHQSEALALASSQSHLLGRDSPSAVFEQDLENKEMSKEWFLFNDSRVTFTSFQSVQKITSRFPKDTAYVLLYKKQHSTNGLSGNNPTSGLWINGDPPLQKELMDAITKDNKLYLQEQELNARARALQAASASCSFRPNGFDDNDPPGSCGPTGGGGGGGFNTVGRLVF
Summary of the method: as §1

USP39 = molecular target: T3, USP39 (UniProt Q53GS9)
T3 sequence (whole entry): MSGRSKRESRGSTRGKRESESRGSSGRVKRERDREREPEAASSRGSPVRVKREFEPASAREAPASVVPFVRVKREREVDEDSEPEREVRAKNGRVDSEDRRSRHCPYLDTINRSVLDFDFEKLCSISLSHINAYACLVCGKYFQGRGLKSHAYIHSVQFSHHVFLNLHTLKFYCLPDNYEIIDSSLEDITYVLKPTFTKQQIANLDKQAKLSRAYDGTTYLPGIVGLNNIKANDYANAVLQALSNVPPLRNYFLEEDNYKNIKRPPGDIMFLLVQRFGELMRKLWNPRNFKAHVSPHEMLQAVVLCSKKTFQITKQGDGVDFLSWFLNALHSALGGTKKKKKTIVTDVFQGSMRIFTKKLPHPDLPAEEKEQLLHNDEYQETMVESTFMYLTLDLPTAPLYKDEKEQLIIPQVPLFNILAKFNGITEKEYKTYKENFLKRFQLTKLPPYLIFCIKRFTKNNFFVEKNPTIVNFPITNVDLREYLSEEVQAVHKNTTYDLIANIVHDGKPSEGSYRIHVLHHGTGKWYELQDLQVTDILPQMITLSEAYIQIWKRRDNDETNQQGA
Summary of the method: as §1

USP4 = molecular target: T4, USP4 (UniProt Q13107)
T4 sequence (whole entry): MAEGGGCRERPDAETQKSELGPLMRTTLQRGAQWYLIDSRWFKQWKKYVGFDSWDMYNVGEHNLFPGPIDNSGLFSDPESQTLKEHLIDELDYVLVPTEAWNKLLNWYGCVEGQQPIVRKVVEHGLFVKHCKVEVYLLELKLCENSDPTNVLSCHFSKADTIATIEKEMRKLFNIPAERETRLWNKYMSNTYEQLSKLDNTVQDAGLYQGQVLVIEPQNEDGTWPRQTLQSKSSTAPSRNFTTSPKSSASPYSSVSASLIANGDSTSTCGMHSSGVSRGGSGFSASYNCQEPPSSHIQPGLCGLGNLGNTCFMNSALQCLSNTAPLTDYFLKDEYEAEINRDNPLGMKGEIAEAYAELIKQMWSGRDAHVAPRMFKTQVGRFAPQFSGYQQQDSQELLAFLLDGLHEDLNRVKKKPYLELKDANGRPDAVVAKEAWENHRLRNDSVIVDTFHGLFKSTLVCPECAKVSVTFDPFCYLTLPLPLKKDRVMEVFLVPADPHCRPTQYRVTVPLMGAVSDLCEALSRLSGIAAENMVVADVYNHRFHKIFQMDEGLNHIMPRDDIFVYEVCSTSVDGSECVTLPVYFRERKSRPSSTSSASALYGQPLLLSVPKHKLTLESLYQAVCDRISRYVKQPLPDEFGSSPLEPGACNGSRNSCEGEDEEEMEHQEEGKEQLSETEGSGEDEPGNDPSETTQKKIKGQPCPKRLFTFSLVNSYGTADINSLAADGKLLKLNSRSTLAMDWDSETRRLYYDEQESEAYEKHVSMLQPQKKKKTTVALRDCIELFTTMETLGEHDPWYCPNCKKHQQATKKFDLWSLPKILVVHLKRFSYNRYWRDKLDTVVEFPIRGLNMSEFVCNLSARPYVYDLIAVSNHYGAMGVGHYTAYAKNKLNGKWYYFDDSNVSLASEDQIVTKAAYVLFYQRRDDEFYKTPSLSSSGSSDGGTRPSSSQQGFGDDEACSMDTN
Summary of the method: as §1

Measured: log2 ratio of Biotin-Ahx-Ub-VS probe labelling

USP34, sequence (Q70CQ2 whole entry, the tested form may be a part): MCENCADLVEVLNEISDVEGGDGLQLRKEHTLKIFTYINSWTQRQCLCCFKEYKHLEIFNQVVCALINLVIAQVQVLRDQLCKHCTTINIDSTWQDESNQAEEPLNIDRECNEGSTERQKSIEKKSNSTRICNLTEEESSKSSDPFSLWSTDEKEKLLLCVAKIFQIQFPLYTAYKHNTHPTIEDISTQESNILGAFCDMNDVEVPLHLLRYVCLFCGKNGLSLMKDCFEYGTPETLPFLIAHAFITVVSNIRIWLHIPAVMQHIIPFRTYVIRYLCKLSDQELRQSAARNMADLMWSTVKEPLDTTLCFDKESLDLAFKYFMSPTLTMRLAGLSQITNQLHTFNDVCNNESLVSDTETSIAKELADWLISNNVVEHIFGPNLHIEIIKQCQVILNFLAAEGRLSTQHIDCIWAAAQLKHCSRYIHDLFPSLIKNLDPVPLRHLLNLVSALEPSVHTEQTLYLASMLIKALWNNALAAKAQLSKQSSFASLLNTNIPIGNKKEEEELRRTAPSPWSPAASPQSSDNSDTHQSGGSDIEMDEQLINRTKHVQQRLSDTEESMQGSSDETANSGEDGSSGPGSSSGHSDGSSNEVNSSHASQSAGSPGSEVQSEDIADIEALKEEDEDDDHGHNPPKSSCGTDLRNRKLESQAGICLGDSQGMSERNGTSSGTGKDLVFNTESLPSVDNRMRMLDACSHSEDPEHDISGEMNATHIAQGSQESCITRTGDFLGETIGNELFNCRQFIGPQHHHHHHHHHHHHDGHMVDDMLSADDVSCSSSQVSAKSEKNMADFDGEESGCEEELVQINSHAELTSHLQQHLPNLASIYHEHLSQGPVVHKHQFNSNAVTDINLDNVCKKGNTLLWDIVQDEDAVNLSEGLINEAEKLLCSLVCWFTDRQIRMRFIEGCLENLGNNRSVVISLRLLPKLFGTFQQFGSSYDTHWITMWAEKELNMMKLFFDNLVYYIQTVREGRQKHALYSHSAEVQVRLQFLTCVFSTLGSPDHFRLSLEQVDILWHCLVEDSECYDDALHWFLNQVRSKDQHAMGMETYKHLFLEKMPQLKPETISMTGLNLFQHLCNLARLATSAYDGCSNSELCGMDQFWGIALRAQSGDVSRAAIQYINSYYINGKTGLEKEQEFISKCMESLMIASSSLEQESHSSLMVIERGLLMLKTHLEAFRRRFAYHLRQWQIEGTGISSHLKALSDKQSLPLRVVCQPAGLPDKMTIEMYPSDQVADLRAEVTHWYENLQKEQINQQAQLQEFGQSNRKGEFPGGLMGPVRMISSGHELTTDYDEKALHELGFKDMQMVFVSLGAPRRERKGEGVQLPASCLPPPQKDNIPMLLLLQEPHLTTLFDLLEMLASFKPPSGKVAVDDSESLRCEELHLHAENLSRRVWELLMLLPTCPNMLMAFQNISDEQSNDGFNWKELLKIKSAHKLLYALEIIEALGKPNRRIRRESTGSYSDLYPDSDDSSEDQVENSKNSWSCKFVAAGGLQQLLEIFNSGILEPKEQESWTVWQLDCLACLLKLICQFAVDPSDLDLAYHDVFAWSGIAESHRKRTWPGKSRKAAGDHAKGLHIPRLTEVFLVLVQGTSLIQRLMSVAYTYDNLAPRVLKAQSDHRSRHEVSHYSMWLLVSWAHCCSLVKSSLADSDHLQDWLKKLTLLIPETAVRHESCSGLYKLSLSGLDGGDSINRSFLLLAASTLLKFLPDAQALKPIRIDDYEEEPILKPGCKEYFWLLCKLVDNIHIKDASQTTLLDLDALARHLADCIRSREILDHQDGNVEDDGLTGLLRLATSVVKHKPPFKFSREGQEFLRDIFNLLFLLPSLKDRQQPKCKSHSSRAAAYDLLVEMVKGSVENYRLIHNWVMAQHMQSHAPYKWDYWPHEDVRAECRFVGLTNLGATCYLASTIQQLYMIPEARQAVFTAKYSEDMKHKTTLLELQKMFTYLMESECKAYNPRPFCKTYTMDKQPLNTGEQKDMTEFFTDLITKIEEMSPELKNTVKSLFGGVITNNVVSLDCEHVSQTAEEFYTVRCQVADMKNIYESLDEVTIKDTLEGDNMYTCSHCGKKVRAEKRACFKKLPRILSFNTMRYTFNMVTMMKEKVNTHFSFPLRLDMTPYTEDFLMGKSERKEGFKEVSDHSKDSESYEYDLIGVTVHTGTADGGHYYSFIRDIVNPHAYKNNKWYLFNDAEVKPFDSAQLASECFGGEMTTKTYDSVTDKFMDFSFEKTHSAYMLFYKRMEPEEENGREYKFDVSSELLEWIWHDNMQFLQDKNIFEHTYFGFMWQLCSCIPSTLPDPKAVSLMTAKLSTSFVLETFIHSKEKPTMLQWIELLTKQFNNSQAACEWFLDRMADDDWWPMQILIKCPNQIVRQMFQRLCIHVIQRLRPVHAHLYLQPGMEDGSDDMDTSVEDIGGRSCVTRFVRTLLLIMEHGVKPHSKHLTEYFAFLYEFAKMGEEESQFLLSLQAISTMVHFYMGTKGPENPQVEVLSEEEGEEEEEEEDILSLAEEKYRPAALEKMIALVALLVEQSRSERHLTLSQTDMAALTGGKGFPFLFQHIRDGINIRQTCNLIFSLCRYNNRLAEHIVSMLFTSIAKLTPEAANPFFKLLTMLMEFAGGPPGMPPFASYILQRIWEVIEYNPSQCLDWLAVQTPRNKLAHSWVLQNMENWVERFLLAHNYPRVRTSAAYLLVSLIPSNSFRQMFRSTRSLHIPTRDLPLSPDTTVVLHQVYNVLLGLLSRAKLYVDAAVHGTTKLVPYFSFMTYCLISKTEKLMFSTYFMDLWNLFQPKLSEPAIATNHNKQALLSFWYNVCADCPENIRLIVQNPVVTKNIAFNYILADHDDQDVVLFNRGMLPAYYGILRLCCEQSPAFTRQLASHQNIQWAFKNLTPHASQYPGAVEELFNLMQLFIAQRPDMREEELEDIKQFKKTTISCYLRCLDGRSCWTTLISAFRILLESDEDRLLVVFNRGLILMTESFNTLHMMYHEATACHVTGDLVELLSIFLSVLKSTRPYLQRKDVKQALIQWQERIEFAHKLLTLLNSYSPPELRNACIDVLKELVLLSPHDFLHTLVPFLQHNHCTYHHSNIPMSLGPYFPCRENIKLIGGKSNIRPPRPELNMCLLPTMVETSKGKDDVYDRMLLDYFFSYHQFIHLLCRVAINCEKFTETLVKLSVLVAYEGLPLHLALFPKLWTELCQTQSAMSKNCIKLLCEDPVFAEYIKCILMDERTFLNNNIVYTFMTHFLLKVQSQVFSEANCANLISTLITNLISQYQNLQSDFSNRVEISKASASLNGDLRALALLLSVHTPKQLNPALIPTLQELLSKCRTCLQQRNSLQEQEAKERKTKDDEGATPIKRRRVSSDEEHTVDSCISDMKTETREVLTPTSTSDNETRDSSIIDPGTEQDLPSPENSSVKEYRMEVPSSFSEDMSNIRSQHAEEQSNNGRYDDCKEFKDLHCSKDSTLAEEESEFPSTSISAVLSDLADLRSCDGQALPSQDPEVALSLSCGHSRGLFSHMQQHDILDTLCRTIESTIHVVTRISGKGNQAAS

O=C(CCl)Nc1nnc(CC(F)(F)F)o1
inactive: USP34 0.146 | USP36 -0.182 | USP38 -0.0633 | USP39 0.00671 | USP4 -0.0637
